Experiment [1] in a line: TOX21_p53_BLA_p5_viability: Viability Assessment in the Tox21 HCT-116 p53 Agonism Beta-lactamase Assay, Phase 5 (AID 2283600). The method, boiled down: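 After the 460/530 nm beta-lactamase measurement, the wells received an ATP-detection luciferase reagent; signal was read 30 min later at RT. Compound treatment lasted 16 h on cells pre-incubated 5 h post-seeding.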
Experiment [2] in a line: Tanguay_ZF_120hpf_MORT_legacy: (Legacy) Oregon State University Tanguay Lab 120 Hour Post-fertilization zebrafish Assay for Mortality (AID 2283633).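 As to AC50: fitted as increase in binary mortality versus DMSO negative control.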 The method, boiled down:
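Static waterborne exposure from 6 to 120 hpf at 28C of single dechorionated wild-type (5D) embryos per well, 0.64% DMSO final. Death recorded present/absent by brightfield at 24 and 120 hpf.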

Experiment [3] in a line: Tanguay_ZF_120hpf_YSE_legacy: (Legacy) Oregon State University Tanguay Lab 120 Hour Post-fertilization zebrafish Assay for Yolk Sac Edema (AID 2283634).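 As to AC50: actives raise the incidence of yolk sac edema above the DMSO baseline.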 The method, boiled down:
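Presence or absence of yolk sac edema was recorded at 120 hpf in surviving larvae. These were wild-type Tropical 5D embryos, chorion removed at 4 hpf, held in static exposure at 28C from 6 hpf with 0.64% DMSO vehicle.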

Experiment [4] is described as follows: Tanguay_ZF_120hpf_JAW_legacy: (Legacy) Oregon State University Tanguay Lab 120 Hour Post-fertilization zebrafish Assay for Jaw Malformation (AID 2283638).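 As to AC50: active means more embryos with jaw malformation than DMSO controls.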 The essentials:
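Binary jaw-malformation call at 120 hpf by brightfield microscopy. Embryos (Tropical 5D strain, chorion removed at 4 hpf) were dosed statically at 6 hpf, one per well, at 28C with 0.64% DMSO. Embryos that died were not scored.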

Experiment [5] in a line: Tanguay_ZF_120hpf_OTIC_legacy: (Legacy) Oregon State University Tanguay Lab 120 Hour Post-fertilization zebrafish Assay for Otic Vesicle Malformation (AID 2283639). The essentials:
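Tropical 5D wild-type zebrafish embryos statically exposed in 0.64% DMSO at 28C until 120 hpf; 5uM trimethyltin chloride as positive control. Otic vesicle malformation scored present/absent by brightfield; dead embryos not scored; gain fitted versus DMSO.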

Experiment [6] is described as follows: Tanguay_ZF_120hpf_BRAI_legacy: (Legacy) Oregon State University Tanguay Lab 120 Hour Post-fertilization zebrafish Assay for Brain Malformation (AID 2283641). The method, boiled down:
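Binary brightfield scoring of brain malformation at 120 hpf in Tropical 5D larvae held under static exposure at 28C (0.64% v/v DMSO), non-mortality endpoints skipped if dead. Positive control: 5uM trimethyltin chloride; fit versus DMSO.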

A short description of experiment [7]: Tanguay_ZF_120hpf_SOMI_legacy: (Legacy) Oregon State University Tanguay Lab 120 Hour Post-fertilization zebrafish Assay for Somite Malformation (AID 2283647). The essentials:
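Binary somite-defect scoring at 120 hpf, omitted for embryos that died, in wild-type (Tropical 5D) zebrafish with chorion removed by pronase at 4 hpf; static exposure began 6 hpf, single embryos per well, 28C, 0.64% DMSO; fitted positive versus DMSO.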

The nature of experiment [8]: Tanguay_ZF_120hpf_CFIN_legacy: (Legacy) Oregon State University Tanguay Lab 120 Hour Post-fertilization zebrafish Assay for Caudal Fin Malformation (AID 2283649). The method, boiled down:
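Binary brightfield scoring of caudal fin defects at 120 hpf after static, light-shielded exposure at 28C from 6 hpf. Tropical 5D embryos, chorion removed with pronase at 4 hpf, final DMSO 0.64%.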

The nature of experiment [9]: Tanguay_ZF_120hpf_PIG_legacy: (Legacy) Oregon State University Tanguay Lab 120 Hour Post-fertilization zebrafish Assay for Pigmentation Malformation (AID 2283650). The method, boiled down: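 Tropical 5D wild-type zebrafish embryos, dechorionated with pronase at 4 hpf, were exposed singly from 6 hpf to 120 hpf statically at 28C in sealed, dark plates with 0.64% DMSO; pigmentation scored present/absent by brightfield microscopy, fitted against DMSO.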

Experiment [10] can be described thus: Tanguay_ZF_120hpf_CIRC_legacy: (Legacy) Oregon State University Tanguay Lab 120 Hour Post-fertilization zebrafish Assay for Circulatory Malformation (AID 2283651). The essentials:
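Dechorionated wild-type 5D zebrafish embryos, one per well, statically exposed from 6 to 120 hpf at 28C with 0.64% DMSO; circulatory malformation scored present/absent by brightfield microscopy at 120 hpf, dead embryos excluded.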

Experiment [11] is described as follows: Tanguay_ZF_120hpf_SWIM_legacy: (Legacy) Oregon State University Tanguay Lab 120 Hour Post-fertilization zebrafish Assay for Swim Bladder Malformation (AID 2283654).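 Also: swim bladder malformation in each larva scored yes or no under brightfield.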 The essentials:
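Dechorionated Tropical 5D wild-type embryos, placed singly from 6 hpf, were statically exposed at 28C to 120 hpf with 0.64% DMSO final; swim bladder malformation was scored present/absent by brightfield microscopy, gain of signal relative to DMSO controls.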

Experiment [12] can be described thus: Tanguay_ZF_120hpf_TRUN_legacy: (Legacy) Oregon State University Tanguay Lab 120 Hour Post-fertilization zebrafish Assay for Truncated Body (AID 2283655). The method, boiled down:
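Binary presence/absence of truncated body is recorded at 120 hpf by brightfield, with non-mortality endpoints skipped after death. Exposure is static from 6 hpf in sealed dark plates at 28C, using dechorionated wild-type zebrafish, 0.64% DMSO.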

A short description of experiment [13]: Tanguay_ZF_120hpf_EYE_legacy: (Legacy) Oregon State University Tanguay Lab 120 Hour Post-fertilization zebrafish Assay for Eye Malformation (AID 2283636).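 Also: binary presence or absence of eye malformation scored by brightfield in 120 hpf larvae.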 The essentials: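 Dechorionated wild-type Tropical 5D zebrafish embryos were exposed statically from 6 hpf, one per well, to 120 hpf at 28C in sealed, foil-covered plates with 0.64% DMSO. Eye malformation was scored present/absent by brightfield microscopy against DMSO controls.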

A short description of experiment [14]: Tanguay_ZF_120hpf_SNOU_legacy: (Legacy) Oregon State University Tanguay Lab 120 Hour Post-fertilization zebrafish Assay for Snout Malformation (AID 2283637). The essentials:
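Tropical 5D wild-type zebrafish embryos, dechorionated with pronase at 4 hpf, were exposed singly from 6 hpf to 120 hpf statically at 28C in 0.64% DMSO. Snout malformation was scored present/absent by brightfield microscopy, fitted against DMSO.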

Experiment [15] can be described thus: Tanguay_ZF_120hpf_PE_legacy: (Legacy) Oregon State University Tanguay Lab 120 Hour Post-fertilization zebrafish Assay for Pericardial Edema (AID 2283640).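 As to AC50: potency for increased incidence of pericardial edema versus DMSO baseline.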 The essentials: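 Scoring was binary, by brightfield microscopy at 120 hpf, and skipped where mortality occurred. Wild-type embryos were kept under sealed, foil-covered static exposure at 28C in 0.64% (vol/vol) DMSO.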

Experiment [16] in a line: Tanguay_ZF_120hpf_PFIN_legacy: (Legacy) Oregon State University Tanguay Lab 120 Hour Post-fertilization zebrafish Assay for Pectoral Fin Malformation (AID 2283648).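 Also: each larva judged yes or no for fin defect by brightfield with dead larvae skipped.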 The essentials: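 Tropical 5D wild-type embryos, dechorionated with pronase at 4 hpf, were placed singly in wells at 6 hpf and statically exposed until 120 hpf at 28C, sealed and dark, with 0.64% (vol/vol) final DMSO; pectoral fin malformation scored present/absent.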

Experiment [17] has as its target Cellular tumor antigen p53 (Homo sapiens) (UniProt P04637). The experiment can be described thus: TOX21_p53_BLA_p4_ratio: Tox21 HCT-116 p53 Agonism Beta-lactamase Assay, Ratio, Phase 4 (AID 2283601). The essentials:
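HCT116 cells carrying an inducible beta-lactamase reporter were plated at 4000 cells/well, rested 5 h, then exposed to compounds in DMSO (217-fold dilution) for 16 h at 37C. CCF4-AM substrate was loaded 2 h at room temperature; 460/530 nm emission ratio scored gain-of-signal versus DMSO.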

Experiment [18] can be described thus: Tanguay_ZF_120hpf_AXIS_legacy: (Legacy) Oregon State University Tanguay Lab 120 Hour Post-fertilization zebrafish Assay for Body Axis Malformation (AID 2283635). The method, boiled down:
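Binary scoring of axis defects at 120 hpf under brightfield, fitted positive versus DMSO. Tropical 5D embryos, chorion removed by pronase at 4 hpf, were singly exposed in sealed, dark plates at 28C from 6 hpf; DMSO 0.64% final.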

Inconclusive results are not listed. Some structures have more than one record in an assay (separate samples or runs), and their calls can disagree. The source made the active and inactive calls. The calls were made as follows: active = hit-call score of the fitted dose curve at least 0.9, where 1 is the maximum; inconclusive = response in the unintended direction; inactive = score below 0.9.

Chain of Cellular tumor antigen p53 (Homo sapiens) (P04637 whole entry, looked up): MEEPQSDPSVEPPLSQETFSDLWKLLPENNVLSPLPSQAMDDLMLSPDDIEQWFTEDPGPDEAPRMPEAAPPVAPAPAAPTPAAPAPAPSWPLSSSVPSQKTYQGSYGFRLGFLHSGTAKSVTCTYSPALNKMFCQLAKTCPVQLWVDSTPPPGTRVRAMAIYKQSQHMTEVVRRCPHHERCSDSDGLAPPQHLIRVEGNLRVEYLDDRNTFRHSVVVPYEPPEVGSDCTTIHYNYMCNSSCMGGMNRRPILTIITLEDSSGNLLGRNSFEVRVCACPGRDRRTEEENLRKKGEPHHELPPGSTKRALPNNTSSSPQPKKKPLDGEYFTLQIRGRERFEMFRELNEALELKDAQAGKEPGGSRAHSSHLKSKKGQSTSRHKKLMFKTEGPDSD

`C[C@]12CCC(=O)C=C1CC[C@@H]1[C@@H]2CC[C@@]2(C)[C@H]1CC[C@]2(C)O`: the compound was called inactive in [1], in experiment [2], in experiment [3], in experiment [4], in experiment [5] and in experiment [6]. Also, the result in experiment [7], in experiment [8], in [9], in experiment [10], in experiment [11] and in [12] was inactive.
For `C[C@]12CCC(=O)C=C1CC[C@@H]1[C@@H]2CC[C@]2(C)C(=O)CC[C@@H]12`, the result in [1], in experiment [2], in [7], in experiment [10], in experiment [11] and in experiment [12] was inactive. Besides, the AC50 in experiment [3] was 36.2 µM (active); in [13] it was 45.5 µM (active); in experiment [14], 37.7 µM (active); in experiment [4], 38.3 µM (active); in experiment [15] it was 36.3 µM (active); in [16] it was 35.1 µM (active). In addition, the AC50 in experiment [8] is 40.4 µM (active); in experiment [9] it was 43.9 µM (active).
Consider `CCSC(=O)N(CC)C1CCCCC1`, for which the outcome in experiment [2], in [3], in experiment [14], in [4], in experiment [5] and in [7] was inactive. Also, the compound was called inactive in experiment [8], in experiment [9], in experiment [10], in experiment [11] and in experiment [12].
As to `CCC(=O)O[C@H]1CC[C@H]2[C@@H]3CCC4=CC(=O)CC[C@]4(C)[C@H]3CC[C@]12C`, the compound was classed as inactive in experiment [1], in [2], in experiment [3], in experiment [13], in experiment [14] and in experiment [4]. The call in experiment [5], in experiment [15], in experiment [7], in experiment [16], in experiment [8] and in experiment [9] was inactive. Further, the result in experiment [10], in experiment [11] and in experiment [12] was inactive.
Take `CCC(C)(c1ccc(O)cc1)c1ccc(O)cc1`: the call in experiment [1] and in experiment [8] was inactive. In addition, the AC50 in [2] was 36.9 µM (active); in [3], 41 µM (active); in [13] it was 46.2 µM (active); in [14], 46.2 µM (active); in [4], 47.3 µM (active); in [15], 43.4 µM (active). Moreover, the AC50 in [7] was 46.4 µM (active); in experiment [9], 43.2 µM (active); in [10], 42.7 µM (active); in experiment [11] it was 43.1 µM (active); in experiment [12] it was 46.6 µM (active).
As for `COc1ccc(O)c(C(C)(C)C)c1`, the AC50 in experiment [17] was 86.1 µM (active). Moreover, the outcome in [17], in experiment [2], in experiment [3], in experiment [13], in [14] and in [4] was inactive. For the same compound, the compound was called inactive in experiment [15], in experiment [7], in [16], in [8], in experiment [9] and in experiment [11]. The compound was classed as inactive in [12].
Consider `Cc1ccccc1CO[C@@H]1C[C@@]2(C(C)C)CC[C@]1(C)O2`, for which the outcome in experiment [3], in experiment [13], in experiment [14], in experiment [4], in experiment [5] and in experiment [15] was inactive. For the same compound, the compound was called inactive in experiment [7], in [16], in experiment [8], in [9], in experiment [10] and in experiment [11]. Further, the result in [12] was inactive.
As to `Nn1cnnc1`, the compound was classed as inactive in experiment [2], in experiment [3], in experiment [18], in experiment [13], in experiment [14] and in experiment [4]. The compound was called inactive in [5], in experiment [15], in [6], in experiment [7], in experiment [8] and in [10]. In addition, the call in [11] and in experiment [12] was inactive.

The term AC50 denotes the midpoint of the concentration-response curve, whichever way the signal moves.

For the origin of these results see PubChem BioAssay (EPA / NIEHS).
